Assay outcomes from PubChem BioAssay.
JMJD2A Tudor: JMJD2A Tudor domain (human) inhibition | AID 504339 | O75164 | AlphaScreen JMJD2A-Tudor / H3K4me3 peptide binding | Potency, µM (top dose mostly 114 µM), usual class: inhibitors | 390,000 compounds, 4.4% hits; also: nearly all actives have a fitted effect of over 50% in size
PLK1 PBD block: inhibitors of human PLK1 polo-box domain binding | Plk1 PBD binding of FITC phosphopeptide, fluorescence polarization | Potency, µM, most hits filed as inhibitors | 360,000 compounds, 2.8% hits | AID 720504; also: series mostly up to about 57 µM; nearly all actives have a fitted effect of over 65% in size
HP1b chromo inh: HP1-beta chromodomain-methylated histone interaction inhibition; P83916; AlphaScreen HP1-beta / biotin-H3K9me3 peptide binding; 390,000 compounds, 0.56% hits; Potency, µM (doses to about 114 µM), most hits filed as inhibitors; AID 540317; also: nearly all actives have a fitted effect of over 70% in size
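HP1-beta protein (50 nM final) preincubated 30 min at room temperature with biotinylated H3(1-18)K9me3 peptide (50 nM) in PBS pH 7.4, 0.01% Tween-20, then compound added for 30 min. AlphaScreen streptavidin donor/nickel chelate acceptor beads (10 ug/mL final), 30 min dark, luminescence read.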
G9a block: blocks human histone lysine methyltransferase G9a; Q96KQ7; G9a H3K9 monomethylation, AlphaScreen, 2 h; Potency, µM (series often up to 102 µM), usual class: inhibitors; 350,000 compounds, 8.8% hits; AID 504332; also: nearly all actives have a fitted effect of over 75% in size
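Compounds were preincubated with 20 nM G9a for 15 min, after which biotinylated H3K9 peptide (500 nM) and SAM (20 uM) started a 2 h room-temperature reaction. Monomethylated product was quantified by antibody-based AlphaScreen chemiluminescence.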
PI5P4Ka inh: blocks human PI5P4K alpha kinase activity; P48426; PI5P4Kalpha enzyme, ADP-Glo luminescence, 60 min; active compounds read low; max response, %; 330,000 compounds, 1.2% hits; AID 652105; active = max response of -50% or lower; inconclusive = between -30% and -50%; inactive = -30% or higher; also: value at the top dose of about 77 µM
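Single end-point luminescence (ADP-Glo) quantified ADP from PI5P4Kalpha turnover; ATP 5 microM final, 1 h at RT, 0.1% CHAPS and 0.28 mM EGTA in HEPES pH 7.4.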
BAZ2B inh: blocks human BAZ2B; Potency, µM (titrated, usually from 114 µM), usual class: inhibitors; AID 504333; Q9UIF8; 360,000 compounds, 4.4% hits; AlphaScreen BAZ2B-H3K14Ac peptide displacement; also: nearly all actives have a fitted effect of over 60% in size
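Multi-concentration screen (max 110 uM) measuring displacement of acetylated histone H3 peptide from BAZ2B by AlphaScreen, using 50 nM protein, 50 nM peptide and 10 ug/mL streptavidin donor plus Ni-chelate acceptor beads.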
Of the large screens only hits and unclear results are named; the others gave an inactive call; ! = repeats disagree. Most compounds without a hit are left out; they make up all but 12% or so of the library. Unless noted, calls follow the shape of the dose curve; as a rule, active = well fitted curve in the direction sought with a large enough effect; inconclusive = small, poorly fitted or top-dose-only effect, or another doubt; inactive = no such curve, though single readings can be large; an effect the other way counts as inactive or inconclusive.

COc1ccc(CCNC(=O)C(=O)NCc2ccccn2)cc1	G9a block 50.1µM
C=CCn1c(O)c(N=NC(=S)Nc2cccc(C)c2)c2ccccc21	JMJD2A Tudor 8.91µM, HP1b chromo inh inconclusive, G9a block 14.1µM, BAZ2B inh 3.16µM
CCCCOC(=O)C1=C(C)Nc2ncnn2C1c1ccc(OC)c(OC)c1 (stereo not drawn)	G9a block 50µM, BAZ2B inh inconclusive
S=C1SCN(Cc2ccccn2)CN1Cc1ccco1	JMJD2A Tudor 6.3µM, PLK1 PBD block inconclusive, G9a block 2.2µM, BAZ2B inh 18µM (no result: PI5P4Ka inh)
O=C(NCCCN1CCN(c2ccc(F)cc2)CC1)Nc1ccc(Cl)cc1	JMJD2A Tudor inconclusive, BAZ2B inh inconclusive (no result: PLK1 PBD block, PI5P4Ka inh)
O=C(Nc1ccccc1)N1CCCC2(CCN(C(=O)c3ccco3)CC2)C1	none (no result: JMJD2A Tudor, PLK1 PBD block, HP1b chromo inh, PI5P4Ka inh, BAZ2B inh)
Cc1ccc(C)c(SCC(=O)N(C)CC(=O)Nc2ccc(N3CCOCC3)cc2)c1	PLK1 PBD block inconclusive, G9a block 44.7µM
Cc1ccc(S(=O)(=O)N(C)/N=C/c2ccc(N(C)C)cc2)cc1	JMJD2A Tudor 22.4µM, HP1b chromo inh 39.8µM, G9a block 17.8µM, BAZ2B inh 25.1µM
O=c1[nH]cnc(O)c1C(c1ccc2c(c1)OCO2)c1c(O)nc[nH]c1=O	G9a block 50.1µM
Cc1ccc(/C=C/c2nc3ccccc3s2)s1	none
CCC(CC)C(=O)Nc1cccc(C(=O)Nc2nnc(C)s2)c1	none
CCCCn1c(N)c(N(CCOC)C(=O)CSCc2ccc(Cl)c(Cl)c2)c(=O)[nH]c1=O	G9a block 56.2µM
CC1=C(C(=O)N2CCCCCC2)CC(CC(=O)NC2CCCCC2)C(=O)N1Cc1ccc(F)cc1 (stereo not drawn)	none (no result: JMJD2A Tudor, PLK1 PBD block, HP1b chromo inh, G9a block, BAZ2B inh)
COc1ccc(NC(=S)c2ccc3ccccc3n2)cc1	JMJD2A Tudor 40µM, PLK1 PBD block 6.7µM, HP1b chromo inh 10µM, G9a block 7.9µM, BAZ2B inh 11µM
O=c1cc(Nc2ccc3c(c2)OCCO3)[nH]c(=O)n1-c1ccc(Br)cc1	none (no result: PI5P4Ka inh)
O=C(O)C1=C(C2CCCCC2)C(=O)c2ccccc21	none (no result: G9a block, BAZ2B inh)
Cc1cccc(N2CCN(S(=O)(=O)c3c(C)[nH]c(C)c3C(=O)N3CCCC3)CC2C)c1 (stereo not drawn)	none
CCOC(=O)c1c(NC(=O)C2CC(Cl)=CCC2C(=O)O)sc2c1CCCCC2 (stereo not drawn)	JMJD2A Tudor inconclusive, PLK1 PBD block inconclusive, G9a block 44.7µM, BAZ2B inh 50.1µM
O=C(CSc1nc2[nH]ncc2c(=O)[nH]1)Nc1nccs1	none (no result: JMJD2A Tudor, PLK1 PBD block, HP1b chromo inh, PI5P4Ka inh)
COc1ccccc1CNC(=O)CCNS(=O)(=O)c1cc(Br)cnc1N	JMJD2A Tudor inconclusive, PLK1 PBD block 27µM
Cc1cccc(-n2[nH]c(C)c(C=Nc3ccc4[nH]c(=O)[nH]c4c3)c2=O)c1	none
COc1ccc(C2CC(c3ccccc3O)=NN2c2ccccc2)cc1 (stereo not drawn)	none (no result: G9a block, BAZ2B inh)
COc1cc2nc(NCCc3ccccc3)n3nc(-c4cccnc4)nc3c2cc1OC	BAZ2B inh inconclusive (no result: PLK1 PBD block, PI5P4Ka inh)
CC(=O)OCC1OC(c2ccccc2)C(OC(C)=O)C(OC(C)=O)C1OC(C)=O (stereo not drawn)	none (no result: PI5P4Ka inh)
Cc1ccc(N2CCN(c3ccc(C)cc3)C2c2cccnc2)cc1	JMJD2A Tudor 40µM, HP1b chromo inh inconclusive, BAZ2B inh 35µM (no result: PI5P4Ka inh)
CNc1ccc(S(=O)(=O)NCC(=O)OC(C)C(=O)N(C)Cc2ccccc2)cc1[N+](=O)[O-] (stereo not drawn)	none
CCCC(=O)Nc1ccc(C(=O)NNC(=S)NC(=O)c2ccc(Br)o2)cc1	PLK1 PBD block 23.8µM, HP1b chromo inh inconclusive, G9a block 39.8µM
Cc1ccc(C(=O)Nc2nc3ccccc3c(=O)s2)cc1	JMJD2A Tudor 89.1µM, G9a block 8.91µM, BAZ2B inh inconclusive (no result: PI5P4Ka inh)
CN(C)c1ccc(/C=C(/NC(=O)c2ccccc2)C(=O)NCCCn2ccnc2)cc1	BAZ2B inh 35µM
Cc1ccc(-c2nc3c(Cl)cc(C(F)(F)F)cn3c2Cc2ccsc2)cc1	none (no result: JMJD2A Tudor, HP1b chromo inh, G9a block, BAZ2B inh)
O=C(CCCN1C(=O)/C(=C/c2ccc(F)cc2)SC1=S)NCCCn1ccnc1	JMJD2A Tudor inconclusive, HP1b chromo inh inconclusive, G9a block inconclusive, BAZ2B inh 22µM
COC(=O)c1ccc(Cn2c(O)c(N=NC(N)=S)c3ccccc32)o1	JMJD2A Tudor inconclusive, PI5P4Ka inh -56.6, BAZ2B inh inconclusive (no result: G9a block)
CS(=O)(=O)NCCn1ccc2ccccc21	JMJD2A Tudor inconclusive, PLK1 PBD block 30µM, G9a block inconclusive (no result: BAZ2B inh)
CCOC(=O)C1=C(CSc2nc(-c3ccccc3)ccc2C#N)OC(N)=C(C#N)C1c1ccccc1 (stereo not drawn)	G9a block inconclusive
O=c1[nH]cc(S(=O)(=O)Nc2ccc3c(c2)OCO3)c(=O)[nH]1	G9a block 50µM
CN(N=Nc1ccc([N+](=O)[O-])cc1)c1ccccc1	PLK1 PBD block inconclusive, G9a block inconclusive, BAZ2B inh inconclusive
CN(C)c1ccc(CNC(=O)c2cc3ccccn3n2)cc1	JMJD2A Tudor inconclusive, G9a block 16µM, BAZ2B inh inconclusive (no result: PLK1 PBD block, PI5P4Ka inh)
O=[N+]([O-])c1ccccc1-c1cc(-c2ccccc2O)n[nH]1	BAZ2B inh inconclusive
Cc1ccc(C2C3=C(CCCC3=O)N=C3c4ccccc4C(=O)C32)cc1 (stereo not drawn)	HP1b chromo inh inconclusive, G9a block 45µM, BAZ2B inh 28µM
O=C(Nc1cccc(Cl)c1)N1CCCCCC1	none
Cc1cccc(NC2=C(NCCO)C(=O)c3ccccc3C2=O)c1	JMJD2A Tudor 56µM, HP1b chromo inh 20µM, G9a block 32µM, BAZ2B inh 20µM
O=C(CCC(=O)N1CCSc2ccccc21)NCc1ccccc1Cl	none (no result: PLK1 PBD block, PI5P4Ka inh)
CCc1c(C)sc2nc3c(C(=O)N4CCOCC4)cc(C(=O)c4ccccc4O)cn3c(=O)c12	JMJD2A Tudor inconclusive, BAZ2B inh inconclusive
O=C(NCc1ccccc1)c1c(O)c2ccccc2[nH]c1=O	none
Oc1c(N=NC(=S)Nc2ccccc2F)c2ccccc2n1Cc1ccccc1Cl	JMJD2A Tudor 3.98µM, HP1b chromo inh inconclusive, G9a block 17.8µM, BAZ2B inh inconclusive
COc1ccc(-c2c(C#Cc3ccc(N(C)C)cc3)c3ccccc3n2C)cc1	JMJD2A Tudor 56µM, HP1b chromo inh inconclusive (no result: G9a block, BAZ2B inh)
CC1CCCC(C)N1C(=O)COC(=O)Cc1ccc(F)cc1 (stereo not drawn)	none
C[C@H]1c2cccc(O)c2C(O)=C2C(=O)[C@]3(O)C(O)=C(C(N)=O)C(=O)C(N(C)C)[C@@H]3[C@@H](O)C21 (stereo partly drawn)	G9a block 3.2µM (no result: JMJD2A Tudor, PLK1 PBD block, HP1b chromo inh, PI5P4Ka inh, BAZ2B inh)
CCC(=O)NC(=S)Nc1ccc(NC(=O)c2ccc([N+](=O)[O-])cc2Cl)cc1	none
COc1cc(C(=S)N2CCOCC2)cc(OC)c1OC(=O)c1ccccc1Cl	PLK1 PBD block inconclusive (no result: JMJD2A Tudor, HP1b chromo inh, G9a block, BAZ2B inh)
C=CCn1c(O)c(N=NC(=O)CNC(=O)/C=C/c2ccc(OC)cc2)c2ccccc21	none (no result: G9a block)
